Source: PubChem BioAssay (NMMLSC)
Myeloid diff MLP = promotes myeloid progenitor differentiation; ER-HoxA9 myeloid progenitors, lysozyme-GFP differentiation, flow cytometry; calls only at 10 µM; 360,000 compounds, 1% hits; AID 624256;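 active = normalized GFP-positive differentiation at or above the plate's own cutoff, the solvent-only control mean plus 3 SD; inconclusive = no clear call, values can overlap the other calls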;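 also: cells exposed to compound for four days before flow analysis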
Exocytosis inh = blocks lytic granule exocytosis; TALL-104 LAMP-1 surface exposure, flow cytometry; cells stimulated with thapsigargin and PMA; inhibition, % at 10 µM; 360,000 compounds, 0.66% hits;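 active = inhibition above about 55%, limit read from the data; inconclusive = no clear call, values can overlap the other calls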
ABCB6 inh MLPCN = blocks the human ABCB6 transporter | Q9NP58 | K562-ABCB6 porphyrin accumulation, flow cytometry, 1 h; stronger effect = lower value | fluorescence ratio to DMSO, % at 10 µM | 360,000 compounds, 0.19% hits;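 active = fluorescence ratio to DMSO below 75%, the collection mean minus 3 SD; inconclusive = too few cells collected in the well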;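 also: signal is porphyrin accumulated inside mitochondria; 100% equals median channel fluorescence of DMSO control wells; lower ratio means ABCB6 inhibition with less porphyrin fluorescence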
Target sequence (Q9NP58 whole entry, looked up): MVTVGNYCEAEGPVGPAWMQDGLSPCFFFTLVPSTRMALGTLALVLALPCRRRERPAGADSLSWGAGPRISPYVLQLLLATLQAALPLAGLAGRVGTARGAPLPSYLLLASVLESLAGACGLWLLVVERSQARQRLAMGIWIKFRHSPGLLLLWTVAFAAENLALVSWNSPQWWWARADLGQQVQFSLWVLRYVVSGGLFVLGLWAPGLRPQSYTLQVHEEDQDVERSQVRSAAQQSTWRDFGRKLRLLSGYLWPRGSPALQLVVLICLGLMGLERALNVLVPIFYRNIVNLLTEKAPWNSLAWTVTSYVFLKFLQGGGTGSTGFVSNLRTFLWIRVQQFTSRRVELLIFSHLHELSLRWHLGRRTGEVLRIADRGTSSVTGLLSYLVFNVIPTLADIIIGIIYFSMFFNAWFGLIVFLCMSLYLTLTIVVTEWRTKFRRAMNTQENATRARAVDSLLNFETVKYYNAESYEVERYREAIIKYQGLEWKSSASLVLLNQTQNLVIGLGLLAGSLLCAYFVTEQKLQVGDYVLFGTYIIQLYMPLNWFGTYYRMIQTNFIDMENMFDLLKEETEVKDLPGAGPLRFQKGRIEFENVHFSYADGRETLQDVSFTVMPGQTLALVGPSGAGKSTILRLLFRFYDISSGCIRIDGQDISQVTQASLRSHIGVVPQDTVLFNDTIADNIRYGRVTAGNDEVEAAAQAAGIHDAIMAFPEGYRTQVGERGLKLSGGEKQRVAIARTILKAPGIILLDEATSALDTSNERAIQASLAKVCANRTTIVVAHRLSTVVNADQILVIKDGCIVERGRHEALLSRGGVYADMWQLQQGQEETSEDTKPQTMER
Myeloid diff = promotes myeloid progenitor differentiation | shares compounds with Myeloid diff MLP | ER-HoxA9 myeloid progenitors, GFP/Mac1 double-positive flow | AID 651706 | 2,300 compounds, 2% hits | calls only;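 active = share of green or green-and-red cells above 9 and 9% in run 1 or 4 and 3% in run 2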
GFP autofluor = counter-screen for myeloid differentiation promoters: compound fluorescence; AID 651707; 2,300 compounds, 7.4% hits; ER-HoxA9 myeloid progenitors, no estrogen, GFP autofluorescence flow cytometry; vehicle wells 0%, positive control 100%; shares compounds with Myeloid diff MLP; fluorescence response, % (no concentration beside the values);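 active = over 5% cells positive for green fluorescent reporter, or over 2% positive for both it and APC stain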;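 also: range taken on the double positive population between DMSO and positive control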
An asterisk follows results filed as active; i = inactive; u = inconclusive; x = no result shown; + = active, no number. Most compounds without a hit are left out; they make up all but 1.8% or so of the library.

SMILES | Myeloid diff MLP | Exocytosis inh | ABCB6 inh MLPCN | Myeloid diff | GFP autofluor
Cc1ccc(CNC(=O)CN(c2ccc(C)cc2)S(=O)(=O)c2c(C)n[nH]c2C)cc1 | i | 2.1 | 101.0 | x | x
CC(=O)C1=C(O)C=C(c2ccco2)CC1c1ccco1 (stereo unspecified) | i | -2.5 | 113.0 | i | 0.0
C[C@H](CO)N1C[C@H](C)[C@@H](CN(C)S(=O)(=O)c2ccc(Oc3ccccc3)nc2)OCc2cn(nn2)CCCC1=O | i | -5.7 | 102.0 | x | x
O=C(O)CCCN1C(=O)/C(=C\c2ccc(-c3nc4ccccc4s3)o2)SC1=S | + | 76.2* | 101.0 | i | 0.0
O=C(O)CCC(=O)NN1C(=O)c2ccccc2NC1c1ccco1 (stereo unspecified) | i | 3.2 | 94.0 | x | x
Cc1cc(SCC(=O)OCC(=O)c2c(N)n(C)c(=O)n(C)c2=O)c(C)cc1Br | i | -2.1 | 106.0 | x | x
CC(C)Cn1c(N2CCN(CC(=O)Nc3ccc(Cl)cc3)CC2)nc2ccccc21 | i | 5.7 | 91.0 | x | x
CC(C)c1ccccc1NC(=S)NC(C)c1ccccc1 (stereo unspecified) | i | 1.7 | 103.0 | x | x
O=C(NCCc1csc(-c2cccnc2)n1)c1cccc(Cl)c1 | i | 1.3 | 88.0 | x | x
O=[N+]([O-])c1ccc(NN=Cc2ccc(O)cc2)nc1 | i | 4.1 | 95.0 | x | x
Cc1ccc(S(=O)(=O)NC(=O)C2(C)CCN2C(=O)C2(c3ccc(Cl)cc3)CCC2)cc1 (stereo unspecified) | i | -5.3 | 100.0 | x | x
CCC(C)N(C(=O)Cn1nnc2ccccc21)C(C(=O)NCc1ccco1)c1cccc(OC)c1 (stereo unspecified) | i | -0.9 | 103.0 | i | 0.0
COc1cc(CN2CCN(Cc3ccc4cc(F)ccc4n3)CC2CCO)cc(OC)c1 (stereo unspecified) | i | 9.4 | 142.0 | i | 0.0
N#CC1(Nc2ccc(C(=O)O)cc2)CCCC1 | i | -4.3 | 102.0 | x | x
CCn1c(-c2sc(-c3ccccc3)nc2C)n[nH]c1=S | + | 9.3 | 105.0 | i | 0.0
O=C(COC(=O)c1cc(S(=O)(=O)N2CCOCC2)ccc1F)NCc1ccc2c(c1)OCO2 | i | -1.7 | 102.0 | x | x
CC1=Nc2ccccc2/C1=C\c1nc(-c2ccccc2)oc1O | i | 10.4 | 117.0 | x | x
N#Cc1ccc(C23OCCN2CCn2nc4ccccc4c23)cc1 (stereo unspecified) | i | -1.0 | 97.0 | x | x
Cc1nc2c(C(=O)N3CCN(c4ccccn4)CC3)cnn2c(C)c1Cc1cccc(Cl)c1 | i | -2.9 | 91.0 | x | x
CCOC(=O)/C(=C/C=C1\Sc2ccccc2N1CC)C(C)=O | i | -0.5 | 106.0 | i | 0.0
COc1ccc(OC)c(CCNC(=O)c2ccccc2NC(=O)C2=C(C)OCCS2)c1 | i | -0.6 | 91.0 | x | x
CC(=O)CC(=O)NC(=NC1CCCCC1)Nc1nc(C)cc(C)n1 | + | -2.0 | 96.0 | i | 0.5
CCOC(=O)c1cnc2c(C(=O)OC)cccc2c1NCc1ccco1 | i | -1.0 | 104.0 | x | x
Cc1csc(SCc2nnc(-c3ccccc3Br)o2)n1 | i | -1.2 | 104.0 | i | 0.0
O=C1OC(c2ccc(O)cc2)(c2ccc(O)cc2)c2ccccc21 | i | -1.4 | 78.0 | x | x
SMILES | Myeloid diff MLP | Exocytosis inh | ABCB6 inh MLPCN | Myeloid diff | GFP autofluor
COc1ccccc1N1C(=O)c2cccc3c(Cl)ccc(c23)C1=O | i | -4.7 | 98.0 | i | 0.0
CC(=O)c1cccc([N+](=O)[O-])c1 | i | -4.5 | 102.0 | x | x
Cc1cc(C(=O)Nc2nccs2)c2cc(F)ccc2n1 | i | 17.0 | 100.0 | i | 0.3
COc1ccc(CCCNC(=O)C2Cc3c(-c4cccc(C(C)=O)c4)ccnc3O2)cc1 (stereo unspecified) | u | 31.0 | 93.0 | x | x
COc1cccc(CN2CCNC(=O)C2CC(=O)NCCCN2CCCC2=O)c1 (stereo unspecified) | i | -13.0 | 95.0 | x | x
CCCCOc1ccc(C(O)(CCC)CCN2CCOCC2)cc1 (stereo unspecified) | i | 4.3 | 94.0 | i | 0.0
C#CCNC(=O)C1=C[C@H](c2csc3ccccc23)[C@@H](CCCO)[C@H](OCC)O1 | i | -5.6 | 91.0 | x | x
CCOC(=O)C1(Cc2ccccc2)CCN(Cc2ccc(C3CCCCO3)s2)CC1 (stereo unspecified) | i | 2.7 | 99.0 | x | x
CC(=O)Nc1cccc(-c2csc(C(C)(O)c3ccc(F)c(F)c3)n2)c1 (stereo unspecified) | i | -2.8 | 99.0 | x | x
O=C(NCc1cccnc1)C1Cc2c(-c3ccc(Cl)cc3)ccnc2O1 (stereo unspecified) | + | 1.2 | 96.0 | i | 0.0
CC(C)(C)NS(=O)(=O)c1ccc(CCC(=O)Nc2ccc3c(c2)OCO3)cc1 | + | 9.9 | 95.0 | i | 0.6
Oc1cccc(-c2nc3ccccc3s2)c1 | i | -1.7 | 96.0 | x | x
CN(CC1COc2ccccc2O1)C(=O)CSc1ncccn1 (stereo unspecified) | i | -2.2 | 89.0 | x | x
O=C(Nc1sc2c(c1C(=O)NCC1CCCO1)CCCC2)c1cccs1 (stereo unspecified) | i | 14.1 | 105.0 | i | 0.0
CCOC(=O)C(N)CSC1CC(=O)N(CCc2ccccc2)C1=O (stereo unspecified) | i | 46.8 | 104.0 | x | x
Cc1cc(Cl)cc(Br)c1OCCCCn1cncn1 | + | 6.8 | 98.0 | i | 0.6
COc1cc2[nH]c3c(N4CCN(c5ccc(Cl)cc5)CC4)ncnc3c2cc1OC | i | 21.7 | 90.0 | x | x
S=C(Nc1ccccc1)NC1CCN(Cc2ccccc2)CC1 | i | -5.5 | 101.0 | x | x
CC(/C=C/c1ccc(N(C)C)cc1)=N/N=C1/NC(=O)CC(C(=O)Nc2ccc(Cl)cc2)S1 (stereo unspecified) | + | 6.0 | 117.0 | i | 0.0
O=C(Nc1cccc2ccccc12)C1CCN(C(=O)Cc2ccccc2)CC1 | x | -1.1 | 121.0 | i | 0.0
Cc1cc(NCCCN(C)C)n2c(nc3ccccc32)c1C#N | i | 2.6 | 101.0 | x | x
CCCc1nnc(NC(=O)CS(=O)(=O)c2ccc(C)cc2)s1 | i | 4.5 | 98.0 | x | x
O=C(NCc1ccccc1Cl)c1ccc2ccccc2n1 | i | 17.3 | 99.0 | x | x
O=C(CN1CCN(c2ccc(F)cc2)CC1)NC(=O)NCc1ccco1 | i | -4.2 | 97.0 | x | x
O=C1c2ccccc2[C@@H]2CC(O)C(O)CCN12 (stereo partly specified) | i | 3.1 | 96.0 | x | x
SMILES | Myeloid diff MLP | Exocytosis inh | ABCB6 inh MLPCN | Myeloid diff | GFP autofluor
CC(=O)c1cc2c(cc1NC(=O)CN1CCOCC1)OCO2 | + | -1.2 | 101.0 | i | 0.0
COc1ccc(Br)cc1CN(C)C(=O)c1ccncc1 | i | -4.6 | 101.0 | x | x
CCOc1ccccc1C1NC(=O)CCC1[N+](=O)[O-] (stereo unspecified) | i | 2.5 | 100.0 | x | x
COc1ccc(NC(=O)c2c(-c3ccccc3Cl)noc2C)c(OC)c1 | i | 11.6 | 97.0 | x | x
C[C@@]12C(=O)N(c3cccc(Cl)c3)C(=O)N1[C@H](c1ccc(Cl)cc1)[C@@H]1C(=O)N(C3CCCCC3)C(=O)[C@@H]12 | + | -4.9 | 97.0 | i | 1.1
COCCCN1C(=O)C(CC(=O)NC(c2ccccc2)c2ccccc2)CC(C(=O)N(C(C)C)C(C)C)=C1C (stereo unspecified) | i | -1.6 | 94.0 | x | x
